A selection: hits, their analogues and other compounds. The true share with any hit is near 5.5%.
CBFb-RUNX1 inh: qHTS Assay for Compounds Blocking the Interaction Between CBF-beta and RUNX1 for the Treatment of Acute Myeloid Leukemia. AlphaScreen CBFb-His/RUNX1-biotin binding, biochemical. Potency, µM (series often up to 59.8 µM), without a hit: at the top dose activity, negative = inhibition, hits mostly inhibitors. 230,000 tested, under 10 active. AID 1477, 2009; further: % of control where 0% means no effect
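AlphaScreen binding: CBFb-His and RUNX1-biotin (30 nM each) preincubated 20 min, compound added for 15 min, then nickel and streptavidin beads for 90 min, all at room temperature. Disruption of the interaction by any mechanism counts as activity.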
RORg inh: qHTS for inhibitors of ROR gamma transcriptional activity | Nuclear receptor ROR-gamma (Mus musculus), P51450 | Drosophila S2 Gal4-RORgamma UAS-luciferase reporter, 20 h | Potency, µM (series often up to 53.6 µM), inactives show at the top dose activity change, negative = inhibition, usual class: inhibitors | 310,000 tested, 5.4% active | AID 2551, 2010; further: potency means the concentration at half of the fitted maximal effect; on the % scale 0 is the no-effect control and ±100 the full control effect; nearly all actives have a fitted effect of over 60% in size
Target sequence (P51450 whole entry, looked up, the tested form may be a part): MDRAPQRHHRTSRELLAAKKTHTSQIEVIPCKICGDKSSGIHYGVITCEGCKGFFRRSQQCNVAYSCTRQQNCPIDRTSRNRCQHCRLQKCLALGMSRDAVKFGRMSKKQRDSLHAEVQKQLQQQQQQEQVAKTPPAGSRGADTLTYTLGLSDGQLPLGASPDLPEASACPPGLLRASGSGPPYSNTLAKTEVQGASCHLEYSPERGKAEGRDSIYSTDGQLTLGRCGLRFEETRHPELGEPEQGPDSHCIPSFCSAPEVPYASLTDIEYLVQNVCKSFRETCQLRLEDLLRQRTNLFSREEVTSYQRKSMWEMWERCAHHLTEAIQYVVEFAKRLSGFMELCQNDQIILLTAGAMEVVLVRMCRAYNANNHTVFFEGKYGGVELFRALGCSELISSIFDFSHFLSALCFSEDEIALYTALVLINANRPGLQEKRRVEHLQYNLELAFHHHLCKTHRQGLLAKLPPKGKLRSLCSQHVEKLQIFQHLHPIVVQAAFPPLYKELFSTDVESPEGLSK
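Compounds are pin-transferred onto Drosophila Schneider cells expressing a copper-inducible Gal4–ROR gamma transactivation domain fusion. After 1 hr, copper sulfate is added to 700 uM final; luciferase is read 20 hr later.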
Six1-Eya2 blk: qHTS Assay for Inhibitors of the Six1/Eya2 Interaction. AlphaScreen GST-Six1/His-Eya2 binding, biochemical; active compounds read low. activity change, % (no concentration beside the values). 360,000 tested, 0.56% active; in the data active means activity change below about -65%; inconclusive means mostly about -30% to -63%; further: on the % scale 0 is the no-effect control and ±100 the full control effect
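Six1/Eya2 binding was read as AlphaScreen signal after compounds were pinned into GST-Six1 plus His-tagged Eya2 (5X stock 250/500 nM) in pH 8.0 Tris/NaCl/TCEP buffer, beads added, then incubated 1 h, 37 C, dark.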
Gal4-VP16 FLuc: VP16 counterscreen qHTS for inhibitors of ROR gamma transcriptional activity. Drosophila S2 Gal4-VP16 UAS-luciferase, luminescence, 20 h. Potency, µM (titrated, usually from 53.6 µM), inactives show top-dose activity, negative = inhibition, usual class: inhibitors. 310,000 tested, 3.5% active;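 further: Gal4-VP16 expression switched on by copper sulfate through the metallothionein promoter; potency means the concentration at half of the fitted maximal effect; on the % scale 0 is the no-effect control and ±100 the full control effect; nearly all actives have a fitted effect of over 50% in size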
CtBP-E1A blk: qHTS Assay for Inhibitors of the CtBP/E1A Interaction | CtBP / adenovirus E1A interaction (AlphaScreen) | AlphaScreen GST-E1A/His-CtBP binding, 1536-well; active compounds read low | activity change, % (concentration not given with the values) | 340,000 tested, 0.49% active; in the data active means activity change below about -65%; inconclusive means mostly about -30% to -63%; further: on the % scale 0 is the no-effect control and ±100 the full control effect
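Homogeneous bead-based format: GST-tagged E1A captured on glutathione donor beads, His-tagged CtBP on nickel acceptor beads; compounds precede bead addition by 2 h at 37 °C.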
MBNL1 CUG block: qHTS Assay for Inhibitors of MBNL1-poly(CUG) RNA binding | TR-FRET MBNL1-His/biotin-(CUG)12 binding, 665/545 ratio | Potency, µM (titrated, usually from 57.5 µM), for inactives: top-dose activity change, negative = inhibition, usual class: inhibitors | 280,000 tested, 0.036% active; active means well fitted inhibition curve with a large enough effect in the signal ratio, with a control signal flat, not every such curve was filed as active; inconclusive means small, poorly fitted or top-dose-only effect, or effect the other way, or a change in a side signal; inactive means no such curve, though single readings can be large or run the other way; the % refers to the signal ratio; further: potency means the concentration at half of the fitted maximal effect; on the % scale 0 is the no-effect control and ±100 the full control effect
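TR-FRET between His-tagged MBNL1 and biotin-(CUG)12 RNA, detected with Tb anti-His antibody (0.055 ng/ul) and streptavidin-XL665 (5 nM), 60 min at room temperature. Compounds titrated 92 nM to 58 uM; 665/545 nm ratio normalized to buffer and complex controls.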
The depositor's hits bear a star; [ ] = another dose, or the depositor's remark. Unless noted, the call rests on the fitted dose curve; in most records, active means well fitted curve in the direction sought with a large enough effect; inconclusive means small, poorly fitted or top-dose-only effect, or another doubt; inactive means no such curve, though single readings can be large; an effect the other way counts as inactive or inconclusive.

For COc1ccc(C(=O)c2no[n+]([O-])c2C(=O)c2ccc(OC)cc2)cc1 the results were CBFb-RUNX1 inh -7%, RORg inh inconclusive, Six1-Eya2 blk 5, Gal4-VP16 FLuc inconclusive, CtBP-E1A blk 2 and MBNL1 CUG block -2%.
COc1ccc(/C=C/C(=O)ONC2=NCCCCC2)cc1OC was read as CBFb-RUNX1 inh 5%, RORg inh 11µM*, Six1-Eya2 blk -18, Gal4-VP16 FLuc -24%, CtBP-E1A blk 9 and MBNL1 CUG block inconclusive.
`COc1ccc(C2C=C(C34CC5CC(CC(C5)C3)C4)NC(=S)N2)cc1` (centres undefined) gave CBFb-RUNX1 inh -27%, RORg inh 0.79µM*, Six1-Eya2 blk -11, Gal4-VP16 FLuc 1.6µM*, CtBP-E1A blk -13 and MBNL1 CUG block inconclusive.
Screening Cc1nc(-c2ccc(S(=O)(=O)NCc3ccccn3)s2)cs1 returned CBFb-RUNX1 inh 3%, RORg inh 10µM*, Six1-Eya2 blk -2, Gal4-VP16 FLuc inconclusive and MBNL1 CUG block 20%.
`COc1ccccc1NC(=O)NC1CCCCCCC1` gave RORg inh 26%, Six1-Eya2 blk 1, Gal4-VP16 FLuc -7%, CtBP-E1A blk 3 and MBNL1 CUG block -3%.
CCOC(=O)CSCc1nc(-c2ccc(Cl)cc2)oc1C was read as CBFb-RUNX1 inh -3%[2.36 µM], RORg inh 10µM*, Six1-Eya2 blk 16, Gal4-VP16 FLuc inconclusive, CtBP-E1A blk -4 and MBNL1 CUG block 6%.
Screening O=C(c1ccccn1)N1CCCC(N2CCN(c3ccc(F)cc3)CC2)C1 (centres undefined) returned RORg inh 8%, Six1-Eya2 blk 0, Gal4-VP16 FLuc 0%, CtBP-E1A blk 2 and MBNL1 CUG block -1%.
`NCC1OC(n2cnc3c(=O)[nH]c(N)nc32)C(O)C1O` (centres undefined) gave RORg inh 0% and Gal4-VP16 FLuc 5%.
Cc1cc(/C=N/NC(N)=S)c(C)n1-c1ccc(Br)cc1 was read as CBFb-RUNX1 inh inconclusive, RORg inh 0.56µM*, Six1-Eya2 blk -17, Gal4-VP16 FLuc -2%[10 µM], CtBP-E1A blk 0 and MBNL1 CUG block 15%.
For CC(C)Cc1cc(CN2CCCC(CO)(Cc3cccc(Cl)c3)C2)[nH]n1 (centres undefined) the results were CBFb-RUNX1 inh 6%, RORg inh -32%, Six1-Eya2 blk -15, Gal4-VP16 FLuc 5%, CtBP-E1A blk 8 and MBNL1 CUG block 2%.
`O=c1c(O)c(-c2cccc(O)c2)oc2ccccc12` gave CBFb-RUNX1 inh 17%[21.7 µM], RORg inh inconclusive and Gal4-VP16 FLuc 2%.
`Cc1ccccc1N=C1NC(=O)CC(c2ccccc2)S1` (centres undefined) gave CBFb-RUNX1 inh -6%, RORg inh 8.9µM*, Six1-Eya2 blk 2, Gal4-VP16 FLuc inconclusive, CtBP-E1A blk -16 and MBNL1 CUG block -4%.
Screening Oc1ccc2ccccc2c1C=Nc1ccccc1Br returned RORg inh 13µM*, Six1-Eya2 blk 1, Gal4-VP16 FLuc -29% and MBNL1 CUG block 6%.
COc1ccc(N2CCC(CNC(=O)Nc3cccc(OC)c3)C2)cc1 (centres undefined) was read as CBFb-RUNX1 inh inconclusive, RORg inh 18%, Six1-Eya2 blk inconclusive, Gal4-VP16 FLuc 16%, CtBP-E1A blk inconclusive and MBNL1 CUG block 3%.
`CCc1ccc(NC(=S)NCc2ccccc2)cc1` gave CBFb-RUNX1 inh 7%, RORg inh 2.2µM*, Six1-Eya2 blk -3, Gal4-VP16 FLuc inconclusive, CtBP-E1A blk 0 and MBNL1 CUG block -1%.

Bioassay records from PubChem.
